Dyrk1A ADPGlo – blocks rat Dyrk1A kinase activity. Q63470. ADP-Glo luminescence, NFATc1 peptide. inhibition, % at 12.5 µM. 310,000 tested, 0.43% active. AID 504441; in the data active = inhibition above about 50%;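 note: plate controls were vehicle with enzyme for no effect and no enzyme for full effect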
STK33 kinase inh – blocks human STK33 kinase activity. 320,000 tested, 0.073% active. inhibition, % at 10 µM. purified STK33, MBP phosphorylation, ADP-Glo luminescence;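 active = inhibition at or above 25%, using the most active replicate where run in duplicate; inactive = inhibition below 25%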
PP1 inh – blocks human PP1-alpha phosphatase, a PP5 counter-screen; 320,000 tested, 0.9% active; purified PP1alpha, OMFP fluorescence; AID 2235; inhibition, % at 6.7 µM; P62136;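 active = inhibition above the mean inhibition of all tested compounds plus 3 SD, computed separately for each screening campaign, cut at about 15% in these data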
HIF act – HIF pathway transcriptional activation. activation, % at 7.5 µM (by protocol). AID 1910. 300,000 tested, 0.32% active. U2OS HRE-luciferase reporter, luminescence; normalized: DMSO 0%, desferrioxamine 100%;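 active = mean activation of at least 10% of the iron chelator positive control signal, with at least half of replicates also reaching 10%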
PP5 inh – PP5 (human) phosphatase inhibition. purified PP5c, OMFP substrate fluorescence. inhibition, % at 6.7 µM. 320,000 tested, 0.18% active. AID 1987;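 active = inhibition above the campaign's mean inhibition across all tested compounds plus 3 SD, cut at about 9.5% in these data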;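 note: 0% = DMSO only and 100% = 100 µM cantharidin control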
Target sequence (P53041 whole entry, looked up): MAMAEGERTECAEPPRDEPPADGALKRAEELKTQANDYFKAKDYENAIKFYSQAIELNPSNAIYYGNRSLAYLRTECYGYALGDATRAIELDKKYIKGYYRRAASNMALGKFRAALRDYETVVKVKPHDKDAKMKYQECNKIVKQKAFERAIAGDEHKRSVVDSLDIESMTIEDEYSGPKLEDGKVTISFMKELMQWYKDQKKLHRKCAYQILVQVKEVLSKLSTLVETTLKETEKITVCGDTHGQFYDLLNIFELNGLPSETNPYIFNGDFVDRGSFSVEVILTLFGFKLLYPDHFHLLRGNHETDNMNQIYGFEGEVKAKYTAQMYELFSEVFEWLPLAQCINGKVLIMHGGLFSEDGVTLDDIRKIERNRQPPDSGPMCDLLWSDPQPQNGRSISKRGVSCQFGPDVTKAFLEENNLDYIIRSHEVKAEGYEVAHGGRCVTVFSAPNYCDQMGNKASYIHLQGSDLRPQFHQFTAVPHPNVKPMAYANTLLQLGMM
PP1 confirm – confirmation of human PP1 phosphatase inhibitors. AID 2358. purified PP1alpha, OMFP substrate fluorescence. shares compounds with PP1 inh. 1,900 tested, 52% active. inhibition, % at 6.7 µM;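 active = mean PP1 inhibition above a set limit taken from the earlier primary screen, cut at about 15% in these data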
PP5 counter – counter-screen for PP1 inhibitors: human PP5 phosphatase inhibition; shares compounds with PP1 inh; purified PP5c, OMFP fluorescence; inhibition, % at 6.7 µM; 1,900 tested, 4% active;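 active = mean PP5 inhibition over triplicate wells above about 9.5% taken from the earlier PP1 screen, limit read from the data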
Active calls of the source: *; . = not tested or not shown. In the library only some 1.5% were active in any assay of this set; here they are far more common.

SMILES | Dyrk1A ADPGlo | STK33 kinase inh | PP1 inh | HIF act | PP5 inh | PP1 confirm | PP5 counter
CCOC(=O)c1ccc(NC(=O)COc2ccc(-n3cnnn3)cc2)cc1 | 0.7 | -0.6 | 20.0* | -0.4 | 1.1 | 4.7 | -5.8
Cc1nnc2sc(-c3ccc(NC(=O)CSc4ccc(Cl)cc4)cc3)nn12 | 5.7 | -0.2 | 17.5* | 1.6 | 3.5 | 5.2 | 1.1
S=C(c1cn(CCOc2ccccc2)c2ccccc12)N1CCCC1 | -1.9 | 0.4 | 0.9 | -1.2 | -1.6 | . | .
COc1cc(/C=N/NC(=O)COc2c(C)cc([N+](=O)[O-])cc2C)ccc1OC(=O)c1ccccc1Br | . | -1.0 | 21.1* | -0.4 | 2.2 | 17.4* | 0.0
O=C(NCCCCc1ccccc1)Nc1ccc(F)cc1 | -1.3 | -2.0 | -4.6 | 0.5 | 2.7 | . | .
Cc1ccccc1C(=O)N1CCc2cc(-c3nc(NC(=O)Cc4ccc5c(c4)OCO5)sc3C)ccc21 | 0.0 | -0.9 | 19.1* | 0.1 | 4.0 | 19.1* | 2.7
CCC(C)Sc1cccc(-c2nc3ccc(C)cn3c2NCc2ccccc2)c1 (stereo not drawn) | 18.5 | -0.2 | 8.6 | -5.8 | 6.0 | . | .
C#CCOCCOCCOCCNc1nc(N2CCN(C(=O)[C@H](Cc3ccc(O)cc3)n3cc([C@@H](N)C(C)CC)nn3)CC2)nc(N2CCN(C(=O)[C@H](Cc3cc4ccccc4[nH]3)n3cc([C@@H](N)Cc4ccc(O)cc4)nn3)CC2)n1 (stereo partly drawn) | . | -1.4 | 21.7* | 0.0 | 4.2 | -10.4 | -1.5
COc1ccc(OC)c(NC(=O)C2C3CCC(O3)C2C(=O)O)c1 (stereo not drawn) | . | -0.5 | 64.0* | 0.0 | 69.4* | 22.1* | 27.2*
O=C(O)C1Nc2ccc(Br)cc2C2C=CCC12 (stereo not drawn) | . | -0.6 | 38.1* | 1.1 | 1.6 | 5.6 | -2.0
COc1ccccc1NC(=O)C(=O)N/N=C(\C)CC(=O)Nc1ccc(OCc2ccccc2)cc1 | 1.1 | . | 19.1* | 0.0 | 4.0 | 24.4* | -1.6
COc1cccc(C2c3cc4c(cc3OC(NNC(N)=O)C2C)OCO4)c1O (stereo not drawn) | 1.9 | . | . | . | . | . | .
CCCCN(C(=O)c1cccc(-n2cccc2)c1)c1c(N)n(Cc2ccccc2)c(=O)[nH]c1=O | -1.1 | -0.5 | 34.5* | -9.8 | 2.0 | -0.3 | -6.1
Cc1ccccc1NC(=S)Nc1ccc2cn[nH]c2c1 | . | 18.7 | -4.0 | 4.9 | 0.0 | . | .
CCOC(=O)c1c(C)[nH]c(C(=O)CSc2ccc(Cl)cc2)c1C | -8.9 | -3.1 | -0.6 | 0.5 | 2.0 | . | .
CCCCN(C)C(=O)c1nc2ccccn2c1CN1CCN(c2cnccn2)CC1 | -5.6 | -0.1 | 19.2* | -0.4 | 1.9 | -0.7 | -1.2
COc1ccccc1/C=N/NC(=O)c1cccc(OC(F)(F)C(F)F)c1 | 0.6 | -0.1 | -1.9 | . | 3.6 | . | .
Oc1c(C(c2ccccn2)N2CCCCC2)cc(Cl)c2cccnc12 (stereo not drawn) | -2.2 | -1.0 | 75.5* | -0.2 | 4.9 | 73.1* | 3.1
O=C(CSc1nc(O)cc(=O)[nH]1)N1c2ccccc2CCc2ccccc21 | 2.1 | 0.3 | 28.3* | 0.2 | 1.0 | -2.5 | -4.3
Fc1ccc(CSc2ccc3nnc(-c4ccccn4)n3n2)cc1 | . | -1.2 | 13.1 | -1.2 | -0.9 | . | .
O=C(NNC(=O)C1CCCO1)c1ccccc1Cl (stereo not drawn) | 4.7 | 0.4 | -2.3 | -0.2 | -0.2 | . | .
CC(=O)c1cccc(NC(=O)C(C)OC(=O)/C=C/c2cccs2)c1 (stereo not drawn) | -0.4 | . | . | . | . | . | .
Cc1ccnc(NC(c2ccccc2)c2ccc3cccnc3c2O)c1 (stereo not drawn) | 1.5 | . | . | . | . | . | .
CCCc1[nH]c2ccc(C(=O)OC)cc2c1CCC | 30.6 | 0.3 | -2.1 | 1.5 | 6.8 | . | .
O=C(N/N=C/c1cccc(F)c1)c1cc(-c2ccco2)nc2ccccc12 | -5.8 | 0.8 | 30.6* | 0.9 | -3.9 | 11.0 | -1.6
Cn1c(=O)n(CC(=O)NCC2CCCO2)c(=O)c2c3c(sc21)CCCC3 (stereo not drawn) | -1.9 | -0.5 | -1.4 | 0.2 | -0.9 | . | .
CC(=O)c1ccc(-n2c(=O)[nH]c(=O)c3c(N)c(C(=O)c4ccc(Cl)cc4)sc32)cc1 | -1.7 | -3.6 | 39.7* | -0.4 | -0.7 | 28.1* | -3.4
O=c1cc(-c2ccccc2)nc2c(-c3ccccc3)c(C(F)(F)F)[nH]n12 | . | -0.4 | 33.4* | -31.7 | 2.0 | 33.4* | 0.3
